Screens deposited in PubChem BioAssay by National Center for Advancing Translational Sciences (NCATS).
KB-3-1 cytotox: KB-3-1 parental cell cytotoxicity | KB-3-1 viability, CellTiter-Glo ATP luminescence, 72 h | Potency, µM (doses to about 46.1 µM), actives largely listed as cytotoxic | 400,000 tested, 1.4% active; also: % is scaled to controls: 0 for no effect and ±100 for the full control effect; nearly all actives have a fitted effect of over 60% in size
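KB-3-1 parental drug-naive adenocarcinoma cells in DMEM/10% FBS, incubated 72 h at 37 C with pin-transferred compounds across a concentration series. Viability by CellTiter-Glo luminescence; concentration-response curves fitted after normalization.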
MCF10A rerep: inducers of DNA re-replication in MCF 10A breast cells; 350,000 tested, 2.9% active; MCF 10A DNA re-replication, Hoechst nuclear intensity, 48 h; AID 624296; Potency, µM (titrated, usually from 46.1 µM), for the others: at the highest dose activity, positive = re-replication, hits mostly activators; also: % of control where 0% means no effect; nearly all actives have a fitted effect of over 50% in size
VP16 counter: counter-screen for ROR gamma inhibitors: Gal4-VP16 reporter; Potency, µM (top dose mostly 53.6 µM), inactives show at the highest dose activity, negative = inhibition, usual class: inhibitors; AID 2546; 310,000 tested, 3.5% active; Drosophila S2 Gal4-VP16 UAS-luciferase, luminescence, 20 h;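 also: Gal4-VP16 expression switched on by copper sulfate through the metallothionein promoter; % is scaled to controls: 0 for no effect and ±100 for the full control effect; nearly all actives have a fitted effect of over 50% in size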
RORg inh: inhibitors of mouse ROR gamma transcriptional activity; P51450; Drosophila S2 Gal4-RORgamma UAS-luciferase reporter, 20 h; Potency, µM (highest dose often 53.6 µM), for inactives: at the highest dose activity change, negative = inhibition, most hits filed as inhibitors; 310,000 tested, 5.4% active; also: % is scaled to controls: 0 for no effect and ±100 for the full control effect; nearly all actives have a fitted effect of over 60% in size
Target sequence (P51450 whole entry, looked up, the tested form may be a part): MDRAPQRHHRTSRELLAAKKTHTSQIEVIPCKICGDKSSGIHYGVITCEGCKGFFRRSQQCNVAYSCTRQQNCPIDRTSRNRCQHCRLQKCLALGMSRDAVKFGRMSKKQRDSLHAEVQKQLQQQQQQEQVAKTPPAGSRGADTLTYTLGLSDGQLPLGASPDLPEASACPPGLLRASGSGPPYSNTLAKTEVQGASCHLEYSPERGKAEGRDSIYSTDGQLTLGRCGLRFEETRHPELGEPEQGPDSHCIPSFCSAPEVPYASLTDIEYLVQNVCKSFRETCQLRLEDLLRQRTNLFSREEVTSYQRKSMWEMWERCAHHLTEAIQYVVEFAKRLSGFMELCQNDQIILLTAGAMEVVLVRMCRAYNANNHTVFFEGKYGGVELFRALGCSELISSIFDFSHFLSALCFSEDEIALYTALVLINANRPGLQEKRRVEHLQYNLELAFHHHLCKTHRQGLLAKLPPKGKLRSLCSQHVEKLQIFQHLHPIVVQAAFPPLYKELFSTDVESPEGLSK
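Drosophila Schneider cells stably carrying a metallothionein-driven Gal4 DBD–ROR gamma fusion and a UAS-Photinus luciferase reporter were exposed to compound for 1 hr, then induced with copper sulfate (700 uM final) for 20 hr at ambient temperature before luminescence reading.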
SW480 rerep: induces DNA re-replication in SW480 colon adenocarcinoma cells; SW480 DNA re-replication, Hoechst DNA content imaging, 48 h; 340,000 tested, 1.8% active; Potency, µM (series often up to 46.1 µM), for the others: top-dose re-replication activation, actives largely listed as activators; AID 624297; also: % of control where 0% means no effect; nearly all actives have a fitted effect of over 55% in size
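Image-based DNA-content assay: after two days of treatment, nuclei were labelled with the DNA dye Hoechst and imaged, and hits were compounds raising the count of nuclei showing high fluorescence intensity.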
KB-V1 cytotox: KB-V1 MDR subline cytotoxicity | AID 1347076 | 400,000 tested, 3.4% active | Potency, µM (doses to about 46.1 µM), actives largely listed as cytotoxic | KB-V1 MDR cells viability, CellTiter-Glo, 72 h; also: % is scaled to controls: 0 for no effect and ±100 for the full control effect; nearly all actives have a fitted effect of over 60% in size
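Readout: CellTiter-Glo luminescence, 10 min after addition. Cells: KB-V1 MDR subline, 72 h at 37 degrees C with compound. Analysis: corrected, normalized data fitted to concentration-effect curves.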
An asterisk follows results filed as active; i = inactive; u = inconclusive; x = no result given; [ ] = dose if it differs, or a comment. Sampled rows, rich in hits. Any-hit rate of the full collection: about 10%. Calls follow the shape of the dose curve; as a rule, active = well fitted curve in the direction sought with a large enough effect; inconclusive = small, poorly fitted or top-dose-only effect, or another doubt; inactive = no such curve, though single readings can be large; an effect the other way counts as inactive or inconclusive. Potency is read from the fitted curve at half-maximal effect.

SMILES	KB-3-1 cytotox	MCF10A rerep	VP16 counter	RORg inh	SW480 rerep	KB-V1 cytotox
CCN1C(=O)[C@H]2[C@@H]3[C@H](O)[C@H](O)CC(=O)[C@H]3CC[C@H]2C1=O	x	x	1.2%[10 µM]	7.0%[10 µM]	x	x
COc1ccc(-c2nc3ccccc3n3c(-c4cccc(C)c4)c4c(=O)n(C)c(=O)n(C)c4c23)cc1	i	x	x	x	x	i
Cc1cc(N2CCCC2)nc2ccc(NC(=S)NCCCOC(C)C)cc12	i	u	u	11.2µM*	u	i
COCCn1c(=O)c(-c2cccs2)nc2cnc(Oc3ccc(OC)cc3)nc21	x	x	-1.4%	13.6%	x	x
Cn1c(=O)cc(SCC(=O)NCc2ccc(F)cc2)c2ccc(Cl)cc21	i	x	x	x	x	i
Brc1ccc2nc(-c3cccs3)c(NCC3CCCO3)n2c1 (configuration not stated)	i	20.6µM*	-10.6%	u	46.0%	i
CC(=O)c1ccc2c(c1)C1C=CCC1C(C(=O)O)N2 (configuration not stated)	i	-6.7%	-4.3%	5.1%	-11.9%	i
CCC(CC)c1nnc(NC(=O)c2cccc(S(=O)(=O)N3CCc4ccccc43)c2)s1	i	4.61µM*	u	15.8µM*	u	14.6µM*
NC(=O)c1c(NC(=O)c2ccco2)sc2c1CCCC2	i	x	x	x	x	i
Cc1ccc(NC(=O)/C(C#N)=C/c2ccc(C(C)C)cc2)cc1C	i	x	x	x	x	i
COc1cc(/C=N/Nc2ccccc2[N+](=O)[O-])ccc1OC(=O)c1ccccc1F	i	-2.1%	2.3%	10.5%	-7.9%	i
O=C(NC1CCCCC1)c1c(O)nc2sccn2c1=O	u	8.1%	x	x	-553.9%	u
CC(C)CC1NC(=S)N(C2CCCCC2)C1=O (configuration not stated)	i	16.4µM*	u	u	u	i
CC(C)C[C@H](NC(=O)[C@@H]1CCC(=O)N1)C(=O)N[C@@H](Cc1ccc(O)cc1)C(=O)N[C@@H](CCC(=O)O)C(=O)N[C@@H](CC(N)=O)C(=O)N[C@@H](CCCCN)C(=O)N1CCC[C@H]1C(=O)N[C@@H](CCCN=C(N)N)C(=O)N[C@@H](CCCN=C(N)N)C(=O)N1CCC[C@H]1C(=O)N[C@@H](Cc1ccc(O)cc1)C(=O)O	x	x	-1.1%	7.1%	x	x
FC(F)(F)c1cnc(C(c2ccccc2)c2ncn[nH]2)c(Cl)c1 (configuration not stated)	i	0.8%	6.9%	-5.2%	4.7%	i
C=CCc1cccc(/C=N/NC(=O)C(C)Nc2cccc(C)c2)c1O (configuration not stated)	u	6.9%	2.51µM*	0.0398µM*	3.26µM*	i
C#CCOCCOCCOCCNc1nc(N2CCN(C(=O)Cn3cc(CCCCN)nn3)CC2)nc(N2CCN(C(=O)[C@H](Cc3ccc(O)cc3)n3cc(CCO)nn3)CC2)n1	i	3.66µM*	x	x	4.7%[9.22 µM]	i
Cc1ccc2nc3c(cc2c1)CN(Cc1ccco1)C(=NCC1CCCO1)S3 (configuration not stated)	u	16.1%	-2.9%[0.365 µM]	u	u	u
CCOC(=O)N1CCN(C(=O)CN(c2ccccc2)S(C)(=O)=O)CC1	i	0.9%	-5.7%[10 µM]	17.2%	-4.7%	i
CN1CCc2c(sc(NC(=O)c3cc(Cl)sc3Cl)c2C(N)=O)C1	i	23.1µM*	-16.4%	25.3%	u	i
COc1ccc2c(c1)OC(C)(C)C(c1ccccc1)C2c1ccc(OCCN2CCCC2)cc1 (configuration not stated)	x	u	-14.1%	-22.3%	u	x
COc1ccc(NC(=O)CC2C(=O)N(c3ccc(OC)cc3)C(=S)N2NC(=O)c2cccc(F)c2)cc1 (configuration not stated)	i	u	u	12.6µM*	-5.2%	u
CCCCCCCCCCCCCCCCCCN(CCCCCCCCCCCCCCCCCC)c1ccc(C=O)cc1	i	x	x	x	x	i
O=C(CSc1ncc2c(n1)-c1cc(Cl)ccc1N(Cc1ccccc1)S2(=O)=O)Nc1ccc(F)cc1F	i	x	x	x	x	13µM*
CCOc1c(O)ccc(/C=C2\SC(=S)NC2=O)c1[N+](=O)[O-]	i	25.9µM*	10.4%	27.0%	26.2%	i
SMILES	KB-3-1 cytotox	MCF10A rerep	VP16 counter	RORg inh	SW480 rerep	KB-V1 cytotox
Cc1sc2nc(SCc3ccc(C(=O)O)cc3)n(Cc3ccco3)c(=O)c2c1C	i	-2.7%	-19.1%	7.6%	-13.7%	i
OC(c1ccccc1)(c1ccccc1)c1nccc2ccccc12	u	9.6%	x	x	2.2%	18.4µM*
COCCNC(=O)C(=O)Nc1c2c(nn1-c1ccccc1)CS(=O)(=O)C2	i	x	x	x	x	i
Cc1ccc(/C=N/NC(=S)NC2CCS(=O)(=O)C2)cc1 (configuration not stated)	i	-1.0%	5.01µM*	7.94µM*	u	i
CCOc1ccccc1NC(=O)CC1Nc2cc(C)c(C)cc2NC1=O (configuration not stated)	i	18.4µM*	9.8%	-1.3%	u	u
CCOC(=O)c1cc(NC(=O)c2ccc(OC)cc2)c(=O)n2c1oc1ccc(Cl)cc12	i	x	x	x	x	u
CCc1ccc(-c2cc(C(F)(F)F)n3nc(C(=O)Nc4c(C)nn(Cc5ccc(F)cc5)c4C)cc3n2)s1	u	u	-17.9%	1.8%	8.2µM*	u
O=C(NCc1cccs1)C1CCN(c2nccs2)CC1	i	-5.9%	2.8%	24.6%	-9.1%	i
COc1ccc(/C=C/C(=O)NC(=S)NNC(=O)c2c(-c3ccccc3)noc2C)cc1	u	-5.9%	5.01µM*	3.16µM*	5.6%	7.31µM*
COCCNc1oc(/C=C/c2cccc(OC)c2)nc1S(=O)(=O)c1ccccc1	i	x	x	x	x	i
COCCNC(=O)C1CCCN(C(=O)c2cccnc2Oc2ccccc2)CC1 (configuration not stated)	i	x	x	x	x	i
COc1ccc(-c2nn(-c3ccccc3)cc2/C=C(\CC(=O)O)c2nc3ccccc3s2)cc1OC	i	18.4µM*	-1.0%	u	2.1%	i
CCOCCc1nn2c(=O)cc(COC(=O)c3ccc(NC(=O)C(C)(C)C)cc3)nc2s1	i	x	x	x	x	i
CC1(C(=O)NCc2ccccc2Br)CCN1Cc1ccc(-c2ccccn2)cc1 (configuration not stated)	u	x	x	x	x	13µM*
Nc1ccc(/C=C/C(=O)c2ccco2)cc1	i	18.0%	u	u	1.7%	i
O=C(O/N=C\c1ccc(N2CCCCC2)c([N+](=O)[O-])c1)c1cccc(Cl)c1	u	-2.1%	-4.6%	-8.2%	5.4%	u
NC(=S)N/N=C/c1ccccc1OCc1cccc(Cl)c1	18.4µM*	u	3.98µM*	0.794µM*	u	i
Fc1ccc(Br)cc1SCCc1ccncc1	i	-3.8%	1.8%	-26.9%	-8.1%	i
O=C(O)c1ccc(Nc2nc(-c3cc4ccccc4oc3=O)cs2)cc1O	i	13µM*	-17.9%	21.7%	u	i
COC(=O)C1=CN(c2cc(C)cc(C)c2)C=C(C(=O)OC)C1c1ccc(OC)c(O)c1	u	20.1%	9.9%	3.1%	u	u
